Here are results for 16 compounds from PubChem BioAssay (NCI).

Molecules are shown by their SMILES. About 83,000 compounds went through this panel and 20% of them were active in at least one assay; those are over-represented in the sample as a whole.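 Cells were grown in 96-well plates and exposed to the test compound at a single concentration for 48 hours; results are reported as percent growth, with values below 10 considered active.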 Values without a mark were called inactive. Calls of active or inactive are those of the source.

The subject of the assay is IGROV1 ovarian. The assay can be described thus: NCI-60 one-dose screen, 48 h (100 = growth as untreated, 0 = no growth, -100 = all killed). The settings on record: 10 µM.
`CCCOCC(O)CNCCN` (stereo unspecified): the growth is 116%.

As for `CCCC(C)c1ccc(OCCCCCCN2CCNCC2)cc1` (stereo unspecified), the growth is 64.7%.

With `Nc1cc(O)cc(O)c1`, the growth was 100%.

Take `Cc1cc(C(C)(C)CC(C)(C)C)ccc1OCCOCC[N+](C)(C)Cc1ccccc1`: the growth was -76.8% (active).

`CC(C)c1[nH]nc2c(NCc3ccc(-c4ccccn4)cc3)nc(SCCN)nc12`: the growth was 10.3%.

As for `CC(=O)c1c(O)cc2c3c1OC(C)(C)C1CCC(C)(CC31)O2` (stereo unspecified), the growth is 96.2%.

On to `CN(C)CCCN1c2ccccc2Sc2ccc(C(F)(F)F)cc21`, for which the growth is 17%.

For `CNC(=O)c1cc(Oc2ccc(NC(=O)Nc3ccc(Cl)c(OC4CCCCC4)c3)c(F)c2)ccn1`, the growth is 62.9%.

As to `O=C(Nc1cccc(F)c1)Nc1cccc(Cl)c1`, the growth is 111%.

As to `CCN(CC)CC(O)CNc1ccnc2cc(Cl)c(Cl)cc12` (stereo unspecified), the growth was 91.1%.

As for `CCCCCCOc1ccc(/C=C/C(=O)c2ccc(B(O)O)cc2)cc1`, the growth was 64.7%.

As to `CC1(C)CC(OCCCC[P+](c2ccccc2)(c2ccccc2)c2ccccc2)CC(C)(C)N1O`, the growth was -21% (active).

Consider `Fc1cc(-c2ncc(-c3cc(F)c(F)c(F)c3)c(NC3CCCCCC3)n2)cc(F)c1F`, for which the growth was 110%.

`O=C(NC1CCCC1)c1ccc(N2CCC(NCc3cccc(C(F)(F)F)c3)CC2)cc1`: the growth is 94.1%.

In the case of `CC1=CC2OC34COC3CC(OC(=O)C(F)(F)F)C4(C)C2(C)CC1` (stereo unspecified), the growth was 119%.

For the compound `CCCCOCCOCCOCc1cc2c(cc1Br)OCO2`, the growth is 89.6%.
